A short description of assay [1]: optical density shifts of acrAB sulA E. coli – strain DRC41, OD650, 48 h, E. coli filamentation inducer project, primary screen (AID 1152).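 Also: E. coli MC1000 strain DRC41 lacking acrAB efflux pump and sulA.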 The following applies: higher = more signal, called active from +8 up or from −8 down.
Assay [2] is described as follows: probe aLefty1 binding on compound microarray – biochemical, small-molecule microarray, 635/667 nm fluorescence, primary screen (AID 1153).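 Also: score merges spot fluorescence with signal-to-noise ratio from the scanned slide images.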 As to conditions: higher = more signal.
The nature of assay [3]: plasmodial surface anion channel blockers, osmotic lysis – cell-based, P. falciparum Indochina, OD700, 1 h, primary screen (AID 1154). The following applies: P. falciparum Indochina infected RBC osmotic lysis, higher = more signal, called active from +8 up or from −8 down.
Assay [4] in a line: plasmodial surface anion channel blockers, osmotic lysis – cell-based, P. falciparum Indochina, OD700, 2 h, primary screen (AID 1155).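 Also: lysis reports solute entry through the parasite surface anion channel PSAC.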 As to conditions: P. falciparum Indochina infected erythrocytes, higher = more signal, called active from +8 up or from −8 down.
The nature of assay [5]: changes in parasitized red cell lysis, either direction – P. falciparum Indochina, OD700, 3 h, PSAC antagonist project, primary screen (AID 1156). The following applies: P. falciparum-infected erythrocytes, osmotic lysis, higher = more signal, called active from +8 up or from −8 down.
A short description of assay [6]: plasmodial surface anion channel blockers, osmotic lysis – cell-based, P. falciparum Indochina, OD700, 18 h, primary screen (AID 1157). As to conditions: P. falciparum Indochina infected erythrocytes, osmotic lysis OD700, 18 h; higher = more signal, called active from +8 up or from −8 down.
Assay [7] can be described thus: S6 kinase pathway phospho-S6 level changes – cell-based, A549, cytoblot, luminescence, serum-stimulated, primary screen (AID 1158).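 Also: serum-stimulated A549 lung adenocarcinoma cells; signal is phosphorylated S6 detected by cytoblot immunostaining with HRP secondary.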 The following applies: 5 h, higher = more signal.
The target of assay [8] is NADPH oxidase 2 (Homo sapiens) (UniProt P04839). Put plainly: compounds shifting NOX2 Amplex Red fluorescence – cell-based, HEK293-NOX2, PMA-stimulated, NOX inhibitor project, primary screen (AID 1159). Also: test concentration not given here. The following applies: 45 min, higher = more signal, called active from +8 up or from −8 down.
The target of assay [9] is NADPH oxidase 4 (Homo sapiens) (UniProt Q9NPH5). In words: compounds shifting NOX4 Amplex Red fluorescence – cell-based, HEK293-NOX4, tetracycline-induced, NOX inhibitor project, primary screen (AID 1160). As to conditions: HEK293-NOX4, Amplex Red H2O2 fluorescence, 45 min; higher = more signal, called active from +8 up or from −8 down.
Assay [10] concerns the target NADPH oxidase 5 (Homo sapiens) (UniProt Q96PH1). In words: compounds shifting NOX5 Amplex Red fluorescence – cell-based, HEK293-NOX5, NOX inhibitor project, primary screen (AID 1161). As to conditions: HEK293-NOX5, ionomycin, 45 min, higher = more signal.

Activity calls are given as the source filed them.

Chain of NADPH oxidase 5 (Homo sapiens) (Q96PH1 whole entry, looked up): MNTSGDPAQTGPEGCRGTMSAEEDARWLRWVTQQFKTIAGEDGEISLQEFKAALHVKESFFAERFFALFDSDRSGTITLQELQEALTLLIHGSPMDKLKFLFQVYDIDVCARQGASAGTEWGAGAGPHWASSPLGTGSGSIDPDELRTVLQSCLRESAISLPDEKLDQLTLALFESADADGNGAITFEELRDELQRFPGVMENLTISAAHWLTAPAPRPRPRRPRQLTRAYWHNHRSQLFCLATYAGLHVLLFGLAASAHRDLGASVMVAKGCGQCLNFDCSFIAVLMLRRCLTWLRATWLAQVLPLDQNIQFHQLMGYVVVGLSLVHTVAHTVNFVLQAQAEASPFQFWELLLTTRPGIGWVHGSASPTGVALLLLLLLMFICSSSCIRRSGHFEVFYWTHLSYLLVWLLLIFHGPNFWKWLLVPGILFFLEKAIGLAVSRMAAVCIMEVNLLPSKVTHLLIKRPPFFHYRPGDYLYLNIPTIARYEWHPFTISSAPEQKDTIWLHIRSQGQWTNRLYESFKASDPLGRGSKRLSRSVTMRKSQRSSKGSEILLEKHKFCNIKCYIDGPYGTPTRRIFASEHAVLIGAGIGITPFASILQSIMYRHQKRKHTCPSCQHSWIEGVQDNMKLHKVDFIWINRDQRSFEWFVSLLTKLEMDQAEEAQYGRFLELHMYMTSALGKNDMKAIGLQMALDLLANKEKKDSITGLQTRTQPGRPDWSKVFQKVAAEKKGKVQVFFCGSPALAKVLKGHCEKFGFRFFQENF
Chain of NADPH oxidase 2 (Homo sapiens) (P04839 whole entry, looked up): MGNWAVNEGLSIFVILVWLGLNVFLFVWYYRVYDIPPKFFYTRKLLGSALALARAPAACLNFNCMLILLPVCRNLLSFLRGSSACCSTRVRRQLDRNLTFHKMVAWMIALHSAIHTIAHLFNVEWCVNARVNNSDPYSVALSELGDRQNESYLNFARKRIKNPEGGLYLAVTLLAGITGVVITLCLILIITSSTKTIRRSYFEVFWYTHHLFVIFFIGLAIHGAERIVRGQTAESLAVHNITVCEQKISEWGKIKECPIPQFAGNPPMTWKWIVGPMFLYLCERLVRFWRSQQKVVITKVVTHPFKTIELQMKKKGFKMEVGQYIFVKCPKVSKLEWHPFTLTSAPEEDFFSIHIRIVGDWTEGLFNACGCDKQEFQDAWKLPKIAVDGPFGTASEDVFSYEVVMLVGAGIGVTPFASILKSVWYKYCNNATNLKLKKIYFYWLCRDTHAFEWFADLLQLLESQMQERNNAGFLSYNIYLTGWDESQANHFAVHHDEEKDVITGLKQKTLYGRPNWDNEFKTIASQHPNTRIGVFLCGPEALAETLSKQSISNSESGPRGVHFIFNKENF
Chain of NADPH oxidase 4 (Homo sapiens) (Q9NPH5 whole entry, looked up): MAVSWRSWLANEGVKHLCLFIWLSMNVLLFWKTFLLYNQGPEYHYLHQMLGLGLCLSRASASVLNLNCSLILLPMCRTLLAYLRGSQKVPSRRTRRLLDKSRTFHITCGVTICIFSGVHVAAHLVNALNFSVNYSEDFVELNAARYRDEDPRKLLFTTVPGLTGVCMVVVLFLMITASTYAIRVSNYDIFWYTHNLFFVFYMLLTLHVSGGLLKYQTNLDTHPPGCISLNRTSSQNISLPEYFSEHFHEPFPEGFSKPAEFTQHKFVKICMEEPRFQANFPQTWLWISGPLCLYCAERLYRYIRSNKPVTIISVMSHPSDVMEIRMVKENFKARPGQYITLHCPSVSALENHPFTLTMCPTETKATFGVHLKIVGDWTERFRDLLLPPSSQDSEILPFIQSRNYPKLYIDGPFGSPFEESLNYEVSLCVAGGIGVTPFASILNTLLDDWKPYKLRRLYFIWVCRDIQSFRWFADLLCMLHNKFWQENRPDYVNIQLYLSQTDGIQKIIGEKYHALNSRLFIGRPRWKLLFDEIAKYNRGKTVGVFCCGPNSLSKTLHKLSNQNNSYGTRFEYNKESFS

On to `C=C[C@@H](COC(C)=O)N(C(=O)OC(C)(C)C)S(=O)(=O)c1ccc(Br)cc1`, for which the z-score in [1] was 0.336 (inactive); in assay [3], 0.478 (inactive); in assay [4] it was -0.145 (inactive); in assay [5], 0.14 (inactive); in assay [6], 0.0566 (inactive); in assay [7] it was -0.178. The z-score in [8] was -1.47 (inactive); in assay [9], -0.744 (inactive); in assay [10] it was -1.23. The compound also displayed a composite z-score in [2] of -0.105.

For the compound `C=CCC(OC(C)=O)[C@@H]1[C@@H](N(Cc2cc3ccccc3o2)C(=O)Cc2ccc(F)cc2)c2cc(OCCCO)ccc2N1C(=O)c1ccc2ccccc2c1` (stereo not given in full), the z-score in assay [1] was -0.959 (inactive); in assay [3], 1.18 (inactive); in assay [4] it was 0.305 (inactive); in assay [5], -0.97 (inactive); in assay [6], 0.112 (inactive); in assay [7], -0.448. Also, the values for the z-score in assay [8], in [9] and in assay [10] were 0.512 (inactive), 0.957 (inactive) and 2.34, respectively. In assay [2], this compound gave a composite z-score of 0.106.

In the case of `CN1C(=O)C2C=CC(C(O)COCc3ccccc3)N(N(c3ccccc3)c3ccccc3)C2C1=O` (stereo not given), the z-score was -0.339 (inactive) in assay [1]; 3.65 (inactive) in assay [3]; 1.49 (inactive) in [4]; 0.361 (inactive) in assay [5]; 1.07 (inactive) in [6]; -0.849 in assay [7]. Further, the z-score in assay [8] was 1.58 (inactive); in assay [9], -4.42 (inactive); in assay [10], 0.262. For the same compound, the composite z-score in [2] is 0.479.

On to `C=C(CCCC)/C(=C/C[C@@H](OC(=O)c1ccncc1)c1ccccc1OCCO)c1cnc2ccccc2c1`, for which the z-score is -0.209 (inactive) in assay [1]; 20.2 (active) in assay [3]; 4.55 (inactive) in assay [4]; 1.58 (inactive) in assay [5]; 1.12 (inactive) in assay [6]; 0.759 in [7]. Also, the z-score in assay [8] is -0.852 (inactive); in assay [9] it was 0.474 (inactive); in assay [10] it was -0.524. Further, in assay [2], the composite z-score amounted to 0.541.

Regarding `CO[C@H]1O[C@H](CO)[C@@H](OC(=O)Nc2ccc3c(c2)OCO3)[C@H](OC(=O)c2cc3ccccc3[nH]2)[C@H]1OC(=O)c1cc2ccccc2[nH]1`, the z-score in [1] is 0.599 (inactive); in assay [3] it was 1.48 (inactive); in assay [4], -0.354 (inactive); in assay [5], -0.739 (inactive); in [6], -0.536 (inactive); in assay [7], 1.26. In addition, the z-score in [8] was -3.78 (inactive); in [9], -1.95 (inactive); in assay [10] it was -3.47. This compound returned a composite z-score in assay [2] of -0.0162.

For the compound `CCC(CC)C(O)C1C=CC2C(=O)N(c3ccccc3)C(=O)C2N1Nc1ccc(C(C)C)cc1` (stereo not given), the z-score was -0.636 (inactive) in [1]; 1.46 (inactive) in assay [3]; 1.19 (inactive) in assay [4]; 0.741 (inactive) in [5]; 0.801 (inactive) in assay [6]; -0.463 in assay [7]. Further, the z-score in [8] was -0.743 (inactive); in assay [9] it was -4.43 (inactive); in assay [10], -3.75. Also, the composite z-score in assay [2] was found to be 0.501.

Consider `O[C@@H](Cc1ccccc1)[C@@H](/C=C/C1CC1)N(CC#Cc1ccccc1)Cc1cccc(Cl)c1`, for which the z-score is 1.96 (inactive) in assay [1]; 1.49 (inactive) in [3]; 0.761 (inactive) in assay [4]; 0.124 (inactive) in assay [5]; 0.23 (inactive) in assay [6]; 0.715 in assay [7]. In addition, the values for the z-score in assay [8], in assay [9] and in assay [10] were 0.166 (inactive), 0.727 (inactive) and -0.406, respectively. This compound also registered a composite z-score in assay [2] of 0.161.

Regarding `CC(C)C(=C=CC[C@H](O)c1ccc(OCCO)cc1)C[C@H](O)c1ccccn1`, the z-score in assay [1] is 0.839 (inactive); in assay [3] it was 11.3 (active); in [4] it was 2.04 (inactive); in [5], 1.11 (inactive); in [6], 0.945 (inactive); in assay [7] it was 0.439. In addition, the values for the z-score in assay [8], in assay [9] and in assay [10] were 1.66 (inactive), 0.926 (inactive) and -1.03, respectively. Further, the composite z-score in [2] was -0.191.

Take `CC(C)C(=C=CC[C@H](O)c1cccc(OCCO)c1)C[C@H](O)c1cc(Cl)cc(Cl)c1O`: the z-score in assay [1] was 0.321 (inactive); in [3], 14.5 (active); in assay [4], 2.25 (inactive); in assay [5] it was 0.667 (inactive); in [6] it was 0.847 (inactive); in assay [7], 1.53. Moreover, the z-score in assay [8] is -1.01 (inactive); in assay [9], -0.881 (inactive); in assay [10], -1.83. Besides, in assay [2], the composite z-score was 0.0999.

With `C=CCC(OC(C)=O)[C@@H]1[C@@H](N(Cc2cccc3ccccc23)C(=O)Cc2ccc(OC)cc2)c2cc(OCCCO)ccc2N1C(=O)c1ccc2ccccc2n1` (stereo not given in full), the z-score in assay [1] is -0.899 (inactive); in assay [3], 2.1 (inactive); in assay [4], 0.786 (inactive); in assay [5], 0.714 (inactive); in [6], 0.385 (inactive); in assay [7], 0.135. In addition, the figures for the z-score in assay [8], in [9] and in assay [10] were -1.4 (inactive), -0.588 (inactive) and -1.25, respectively. Further, the composite z-score in [2] stood at 0.164.

As for `CCOC(=O)C1=CC[C@@H](c2cccc(Cl)c2)N(S(=O)(=O)c2ccc(C)cc2)C1`, the z-score in assay [1] is 0.065 (inactive); in [3], 2.31 (inactive); in assay [4] it was -0.389 (inactive); in assay [5] it was -0.423 (inactive); in [6] it was -1.89 (inactive); in assay [7], 1.02. The z-score was 0.201 (inactive) in assay [8], -0.927 (inactive) in assay [9] and -0.736 in [10]. This compound also registered a composite z-score in [2] of 0.0166.

As to `NCCCCCNC(=O)[C@@H]1C[C@@H]2C(=O)NCC(=O)N2[C@@H]1c1cccc(OCCO)c1`, the z-score is 1.81 (inactive) in [1]; 2.11 (inactive) in assay [3]; 0.282 (inactive) in assay [4]; -0.874 (inactive) in [5]; 0.154 (inactive) in [6]; 0.121 in assay [7]. Also, the results for the z-score in assay [8], in assay [9] and in [10] were 1.44 (inactive), -0.373 (inactive) and 2.89, respectively. In assay [2], this compound returned a composite z-score of 0.165.

`C=CCNC(=O)[C@@H]1[C@H]2C(=O)O[C@H](c3ccccc3)[C@H](c3ccccc3)N2[C@H](c2ccc(O)cc2)[C@@]12C(=O)N(C(=O)OCCOC)c1ccc(C#CC3(O)CCCCCC3)cc12`: the z-score was 2.23 (inactive) in assay [1]; 0.776 (inactive) in [3]; -0.353 (inactive) in assay [4]; 0.469 (inactive) in assay [5]; 0.682 (inactive) in assay [6]; 0.305 in assay [7]. For the same compound, the z-score is -0.00516 (inactive) in assay [8], 0.395 (inactive) in assay [9] and 0.849 in assay [10]. Moreover, the composite z-score in assay [2] is -0.639.

Source of the values: PubChem BioAssay.
